# Source: publication PMC5540273 (PLoS ONE, 2017)
# Like-named read-outs stand apart in the source and are kept apart here.
# What was measured:
# FGFR1 = conditions: concentration: 1 μM, replicates: in singlicate; n = 1
# FGFR2 = conditions: concentration: 1 μM, replicates: in singlicate; n = 1
# FGFR3 = conditions: concentration: 1 μM, replicates: in singlicate; n = 1
# FGFR4 = conditions: concentration: 1 μM, replicates: in singlicate; n = 1
# FGR = conditions: concentration: 1 μM, replicates: in singlicate; n = 1
# FLT1 = conditions: concentration: 1 μM, replicates: in singlicate; n = 1
# FLT3-autoinhibited = conditions: concentration: 1 μM, replicates: in singlicate; n = 1
# FLT3 = conditions: concentration: 1 μM, replicates: in singlicate; n = 1
# FLT4 = conditions: concentration: 1 μM, replicates: in singlicate; n = 1
# FRK = conditions: concentration: 1 μM, replicates: in singlicate; n = 1
# FYN = conditions: concentration: 1 μM, replicates: in singlicate; n = 1
# GAK = conditions: concentration: 1 μM, replicates: in singlicate; n = 1
# GCN2(Kin.Dom.2,S808G) = test system: T1, GCN2(Kin.Dom.2,S808G); conditions: concentration: 1 μM, replicates: in singlicate; n = 1
# T1 construct: gene EIF2AK4
# GRK1 = conditions: concentration: 1 μM, replicates: in singlicate; n = 1
# GRK2 = test system: T2, GRK2; conditions: concentration: 1 μM, replicates: in singlicate; n = 1
# T2 construct: gene ADRBK1
# GRK3 = test system: T3, GRK3; conditions: concentration: 1 μM, replicates: in singlicate; n = 1
# T3 construct: gene ADRBK2
# GRK4 = conditions: concentration: 1 μM, replicates: in singlicate; n = 1
# GRK7 = conditions: concentration: 1 μM, replicates: in singlicate; n = 1
# GSK3A = conditions: n = 1
# GSK3B = conditions: n = 1
# [1] = concentration: 1 μM, replicates: in singlicate
# 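Further: KINOMEscan kinase panel screen.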
compound,measurement,setting,value
COc1cc(Nc2nccc(-c3c(-c4cccc(NC(=O)c5c(F)cccc5F)c4)nn4ncccc34)n2)cc(OC)c1OC [GSK327238],%Inh,FGFR1,66%
same,%Inh,FGFR2,61%
same,%Inh,FGFR3,31%
same,%Inh,FGFR4,9%
same,%Inh,FGR,99.1%
same,%Inh,FLT1,99.2%
same,%Inh,FLT3-autoinhibited,0%
same,%Inh,FLT3,96.1%
same,%Inh,FLT4,99.8%
same,%Inh,FRK,96.9%
same,%Inh,FYN,97.5%
same,%Inh,GAK,31%
same,%Inh,"GCN2(Kin.Dom.2,S808G)",69%
same,%Inh,GRK1,0%
same,%Inh,GRK2,0%
same,%Inh,GRK3,0%
same,%Inh,GRK4,0%
same,%Inh,GRK7,0%
same,%Inh,GSK3A; [1],11%
same,%Inh,GSK3B; [1],7%
CCn1c(-c2nonc2N)nc2c(C#CC(C)(C)O)ncc(OCCCCN)c21.O=C(O)C(F)(F)F.O=C(O)C(F)(F)F [GSK507274],%Inh,FGFR1,0%
same,%Inh,FGFR2,60%
same,%Inh,FGFR3,5%
same,%Inh,FGFR4,9%
same,%Inh,FGR,33%
same,%Inh,FLT1,23%
same,%Inh,FLT3-autoinhibited,0%
same,%Inh,FLT3,0%
same,%Inh,FLT4,15%
same,%Inh,FRK,26%
same,%Inh,FYN,0%
same,%Inh,GAK,41%
same,%Inh,"GCN2(Kin.Dom.2,S808G)",13%
same,%Inh,GRK1,65%
same,%Inh,GRK2,0%
same,%Inh,GRK3,44%
same,%Inh,GRK4,21%
same,%Inh,GRK7,75%
same,%Inh,GSK3A; 1 µM,78%
same,%Inh,GSK3B; 1 µM,100%
O=C(NC1CCN(c2ccnc(Nc3ccc(F)cc3)n2)C1)c1cc2ccccc2s1 (stereo not drawn) [GSK1379716],%Inh,FGFR1,0%
same,%Inh,FGFR2,3%
same,%Inh,FGFR3,16%
same,%Inh,FGFR4,13%
same,%Inh,FGR,25%
same,%Inh,FLT1,20%
same,%Inh,FLT3-autoinhibited,0%
same,%Inh,FLT3,0%
same,%Inh,FLT4,3%
same,%Inh,FRK,18%
same,%Inh,FYN,26%
same,%Inh,GAK,13%
same,%Inh,"GCN2(Kin.Dom.2,S808G)",7%
same,%Inh,GRK1,3%
same,%Inh,GRK2,14%
same,%Inh,GRK3,33%
same,%Inh,GRK4,0%
same,%Inh,GRK7,0%
same,%Inh,GSK3A; [1],0%
same,%Inh,GSK3B; [1],20%
COc1cccc(NC(=O)NC2CCN(c3ccnc(Nc4cc(OC)c(OC)c(OC)c4)n3)C2)c1 (stereo not drawn) [GSK1379763],%Inh,FGFR1,0%
same,%Inh,FGFR2,0%
same,%Inh,FGFR3,8%
same,%Inh,FGFR4,1%
same,%Inh,FGR,25%
same,%Inh,FLT1,24%
same,%Inh,FLT3-autoinhibited,14%
same,%Inh,FLT3,62%
same,%Inh,FLT4,37%
same,%Inh,FRK,0%
same,%Inh,FYN,42%
same,%Inh,GAK,31%
same,%Inh,"GCN2(Kin.Dom.2,S808G)",4%
same,%Inh,GRK1,0%
same,%Inh,GRK2,0%
same,%Inh,GRK3,15%
same,%Inh,GRK4,0%
same,%Inh,GRK7,0%
same,%Inh,GSK3A; [1],0%
same,%Inh,GSK3B; [1],45%
COc1cccc(C2=C(Nc3ccc(Cl)c(C(=O)O)c3)C(=O)NC2=O)c1 [SB-390769],%Inh,FGFR1,8%
same,%Inh,FGFR2,0%
same,%Inh,FGFR3,15%
same,%Inh,FGFR4,25%
same,%Inh,FGR,24%
same,%Inh,FLT1,25%
same,%Inh,FLT3-autoinhibited,0%
same,%Inh,FLT3,0%
same,%Inh,FLT4,47%
same,%Inh,FRK,32%
same,%Inh,FYN,17%
same,%Inh,GAK,8%
same,%Inh,"GCN2(Kin.Dom.2,S808G)",100%
same,%Inh,GRK1,100%
same,%Inh,GRK2,0%
same,%Inh,GRK3,59%
same,%Inh,GRK4,14%
same,%Inh,GRK7,0%
same,%Inh,GSK3A; [1],56%
same,%Inh,GSK3B; 1 µM,34%
COC(=O)Nc1nc2cc(Oc3ccc(NC(=O)Nc4cc(C(F)(F)F)ccc4F)cn3)ccc2[nH]1.Cl.Cl [GW681170],%Inh,FGFR1,7%
same,%Inh,FGFR2,0%
same,%Inh,FGFR3,4%
same,%Inh,FGFR4,3%
same,%Inh,FGR,15%
same,%Inh,FLT1,94.1%
same,%Inh,FLT3-autoinhibited,40%
same,%Inh,FLT3,99.1%
same,%Inh,FLT4,79%
same,%Inh,FRK,55%
same,%Inh,FYN,41%
same,%Inh,GAK,5%
same,%Inh,"GCN2(Kin.Dom.2,S808G)",0%
same,%Inh,GRK1,0%
same,%Inh,GRK2,0%
same,%Inh,GRK3,0%
same,%Inh,GRK4,0%
same,%Inh,GRK7,0%
same,%Inh,GSK3A; [1],0%
same,%Inh,GSK3B; [1],8%
O=C(Nc1n[nH]c2nc(-c3ccc(O)cc3)ccc12)C1CC1 [SB-710363],%Inh,FGFR1,0%
same,%Inh,FGFR2,0%
same,%Inh,FGFR3,0%
same,%Inh,FGFR4,0%
same,%Inh,FGR,11%
same,%Inh,FLT1,16%
same,%Inh,FLT3-autoinhibited,18%
same,%Inh,FLT3,82%
same,%Inh,FLT4,0%
same,%Inh,FRK,0%
same,%Inh,FYN,0%
same,%Inh,GAK,8%
same,%Inh,"GCN2(Kin.Dom.2,S808G)",0%
same,%Inh,GRK1,34%
same,%Inh,GRK2,0%
same,%Inh,GRK3,16%
same,%Inh,GRK4,20%
same,%Inh,GRK7,13%
same,%Inh,GSK3A; [1],98.8%
same,%Inh,GSK3B; 1 µM,95.6%
c1ccc(-c2cnc3nccnn23)cc1 [AH20685],%Inh,FGFR1,0%
same,%Inh,FGFR2,0%
same,%Inh,FGFR3,0%
same,%Inh,FGFR4,0%
same,%Inh,FGR,10%
same,%Inh,FLT1,0%
same,%Inh,FLT3-autoinhibited,0%
same,%Inh,FLT3,43%
same,%Inh,FLT4,0%
same,%Inh,FRK,18%
same,%Inh,FYN,50%
same,%Inh,GAK,0%
same,%Inh,"GCN2(Kin.Dom.2,S808G)",42%
same,%Inh,GRK1,0%
same,%Inh,GRK2,0%
same,%Inh,GRK3,13%
same,%Inh,GRK4,0%
same,%Inh,GRK7,0%
same,%Inh,GSK3A; [1],0%
same,%Inh,GSK3B; [1],0%
Nc1ncc(-c2ccc3nccc(-c4ccncc4)c3c2)cc1S(=O)(=O)N1CCOCC1 [GSK1627798],%Inh,FGFR1,0%
same,%Inh,FGFR2,0%
same,%Inh,FGFR3,6%
same,%Inh,FGFR4,0%
same,%Inh,FGR,24%
same,%Inh,FLT1,22%
same,%Inh,FLT3-autoinhibited,0%
same,%Inh,FLT3,0%
same,%Inh,FLT4,0%
same,%Inh,FRK,8%
same,%Inh,FYN,14%
same,%Inh,GAK,6%
same,%Inh,"GCN2(Kin.Dom.2,S808G)",3%
same,%Inh,GRK1,1%
same,%Inh,GRK2,0%
same,%Inh,GRK3,17%
same,%Inh,GRK4,1%
same,%Inh,GRK7,0%
same,%Inh,GSK3A; [1],1%
same,%Inh,GSK3B; [1],3%
